High-throughput results: PubChem BioAssay, Broad Institute
TRPM1 prom inh – inhibitors of MITF-dependent TRPM1 promoter reporter, primary screen, cell-based, SK-MEL-5, single point, luciferase. inhibition, % at 12.5 µM. 330,000 tested, 0.83% active. SK-MEL-5 TRPM1 promoter luciferase, 24 h;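 active = mean inhibition across replicates of 60% or more, whatever share of single replicates reaches that level; inconclusive = some that reach 60%, reason not given; inactive = mean inhibition across replicates below 60%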
EWS-Fli block – EWS/Fli-driven NR0B1 reporter inhibitors, primary screen, A673 cells, NR0B1 luciferase, luminescence, MLPCN library. 350,000 tested, 0.67% active. viability-normalised. inhibition, % at 12.6 µM;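 active = mean inhibition of at least 50% after viability correction, with every replicate also passing that limit; inconclusive = mean reaches 50% but only one of two replicates passes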;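 note: firefly luciferase signal divided by Alamar Blue viability fluorescence both relative to DMSO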
esBAF inh – Bmi1 luciferase reporter increase in mESCs, primary screen, esBAF inhibitor project, mouse ES cells, Bmi1 luciferase knock-in, single point; 24 h; 100% = twice the neutral-well signal; reporter increase, % at 12.5 µM; 350,000 tested, 2% active; AID 602393, 2012; in the data active = activation above about 40%; inconclusive = no clear call, values can overlap the other calls;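 note: a rise in the Bmi1 reporter signal indicates esBAF inhibition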
MITF act – activators of MITF-driven TRPM1 promoter reporter, primary screen, cell-based, SK-MEL-5, luciferase, single point. activation, % at 12.5 µM. 300,000 tested, 0.75% active. SK-MEL-5 TRPM1-promoter luciferase, 24 h; % of positive control, neutral wells = 0. AID 588334, 2011;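 active = mean activation of at least 80% with every replicate also reaching 80%; inconclusive = mean reaches 80% but some replicate falls short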
Wnt act – Wnt/beta-catenin pathway activators, primary screen, cell-based, plate reader, single point. Wnt/beta-catenin reporter cell assay, activator. activation, % at 9.35 µM. 300,000 tested, 1.2% active; in the data active = activation above about 30%, passing the limit was not always enough; inconclusive = no clear call, values can overlap the other calls
PAX8 reporter – inhibitors of PAX8-driven TPO luciferase reporter, primary screen, RMG-I cells, single concentration. SteadyGlo, 24 h. inhibition, % at 12.6 µM. 360,000 tested, 1.2% active. AID 652154, 2013;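 active = mean replicate inhibition at least 60% with every replicate also reaching 60%; inconclusive = only one of the two criteria is met; inactive = mean below 60% and not all replicates reaching 60%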;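 note: luciferase light reporting Pax8 driven TPO promoter activity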
esBAF Ring1 qPCR – Ring1 mRNA increase in mouse ESCs, confirmation, esBAF inhibitor project, cell-based, mouse ESC, RT-qPCR, cherry-pick | shares compounds with esBAF inh | mouse ESC E14, Ring1 mRNA RT-qPCR fold change | fold change at 33 µM | 550 tested, under 10 active;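 active = Ring1 gene expression raised more than 2-fold over untreated cells in both replicates at either tested dose; inconclusive = only one replicate above 2-fold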;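 note: Ring1 transcript normalised to actin housekeeping signal by TaqMan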
Fgf4 repress – Fgf4 mRNA decrease in mouse ESCs, confirmation, esBAF inhibitor project, cell-based, mouse ESC, RT-qPCR, cherry-pick; mouse ESC E14, Fgf4 mRNA qPCR fold change; stronger effect = lower value; AID 743177, 2013; 550 tested, 4% active; Fgf4 expression fold change at 33 µM; shares compounds with esBAF inh;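 active = Fgf4 expression under 0.8 fold of control in both repeat measurements at one or both tested doses; inconclusive = under 0.8 fold in just a single repeat measurement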;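 note: Fgf4 transcript normalised to actin in duplex TaqMan qPCR; cells exposed to compound for 24 h before lysis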
Bmi1 derepress – esBAF inhibition via Bmi1 de-repression, confirmation, cell-based, RT-qPCR, mouse ESC, single point, cherry-pick; shares compounds with esBAF inh; mouse ESE14 ES cells, Bmi1 mRNA qPCR fold; stronger effect = higher value; fold change at 33 µM; 550 tested, under 10 active; AID 743180, 2013;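 active = Bmi1 expression fold change above 6 at either tested concentration, seen in replicate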
A549 cytotox – A549 cell cytotoxicity, cytotoxicity control, plate reader, single point, cherry-pick | shares compounds with esBAF inh | cell viability change % (negative = cytotoxic), % at 25 µM, hits read low | 550 tested, under 10 active; call rule not given here
HepG2 tox SP – HepG2 cell cytotoxicity, cytotoxicity control, plate reader, single point, cherry-pick | shares compounds with esBAF inh | stronger effect = lower value | activity change, negative = inhibition, % at 25 µM | 550 tested, 4% active | AID 743189, 2013; in the data active = activity change below about -50%
HEK293 cytotox SP – HEK293 cell cytotoxicity, cytotoxicity control, plate reader, single point, cherry-pick | shares compounds with esBAF inh | activity change, negative = inhibition, % at 25 µM, hits read low | 550 tested, 3% active | AID 743190, 2013; in the data active = activity change below about -38%, passing the limit was not always enough
Each line names hits and unclear results; the compound was inactive in the other large screens (follow-up assays come after a bar, where shown). Sampled rows, rich in hits. Any-hit rate of the full collection: about 4%.

COc1cc(C2c3cc4c(cc3OC(N3CCOCC3)C2C)OCO4)cc(OC)c1OC(C)=O (stereo not drawn)	none (no result: esBAF inh, MITF act)
Nc1c(Cl)cc(N=Nc2ccccc2)cc1Cl	esBAF inh 58.0 | esBAF Ring1 qPCR inactive | Fgf4 repress inactive | Bmi1 derepress inactive | A549 cytotox inactive | HepG2 tox SP -91.3 | HEK293 cytotox SP inactive
O=C(O)c1ccc(O)c2ncccc12	esBAF inh 71.0 (no result: TRPM1 prom inh, MITF act) | esBAF Ring1 qPCR inactive | Fgf4 repress inactive | Bmi1 derepress inactive | A549 cytotox inactive | HepG2 tox SP inactive | HEK293 cytotox SP inactive
COc1cc(CNc2ccc(S(N)(=O)=O)cc2)ccc1OCc1ccccc1F	esBAF inh 96.0 (no result: MITF act) | esBAF Ring1 qPCR inactive | Fgf4 repress inactive | Bmi1 derepress inactive | A549 cytotox inactive | HepG2 tox SP inactive | HEK293 cytotox SP inactive
COc1ccc(S(=O)(=O)N2c3ccccc3OCC2CC(=O)O)cc1 (stereo not drawn)	none (no result: esBAF inh)
COc1cccc(C(=O)Nc2ccc(Cl)c(C(F)(F)F)c2)c1	esBAF inh 68.2, MITF act inconclusive (no result: EWS-Fli block) | esBAF Ring1 qPCR inactive | Fgf4 repress inactive | Bmi1 derepress inactive | A549 cytotox inactive | HepG2 tox SP inactive | HEK293 cytotox SP inactive
CN(c1cccc(NC(=O)c2ccc(C(C)(C)C)cc2)c1)S(C)(=O)=O	esBAF inh 72.8 | esBAF Ring1 qPCR inactive | Fgf4 repress inactive | Bmi1 derepress inactive | A549 cytotox inactive | HepG2 tox SP inactive | HEK293 cytotox SP inactive
CC(C)NC(=O)N(C)C[C@H]1Oc2c(NS(=O)(=O)c3ccccc3)cccc2C(=O)N([C@@H](C)CO)C[C@@H]1C	none (no result: TRPM1 prom inh, MITF act, Wnt act)
CSc1ccccc1NC(=O)c1cc(C(C)C)on1	esBAF inh 78.4 (no result: EWS-Fli block, MITF act, Wnt act, PAX8 reporter) | esBAF Ring1 qPCR inactive | Fgf4 repress inconclusive | Bmi1 derepress inactive | A549 cytotox inactive | HepG2 tox SP inactive | HEK293 cytotox SP inactive
C[C@H](CO)N1C[C@H](C)[C@@H](CN(C)C)Oc2cc(C#CC3CCCC3)ccc2S1(=O)=O	none (no result: TRPM1 prom inh, MITF act, Wnt act)
O=C(c1ccccc1)N1CCN(C(=O)c2ccccc2Br)CC1	none (no result: EWS-Fli block, MITF act)
COc1ccc(S(=O)(=O)Nc2ccc3c(c2)C(=O)N([C@H](C)CO)C[C@@H](C)[C@@H](CN(C)C(=O)C2CCCCC2)OCCCC[C@H](C)O3)cc1	none (no result: TRPM1 prom inh, MITF act, Wnt act)
Nc1cc2c3ccccc3ccc2c2ccccc12	esBAF inh 79.0 | esBAF Ring1 qPCR 0.641 | Fgf4 repress 0.475 | Bmi1 derepress 37.1 | A549 cytotox inactive | HepG2 tox SP inactive | HEK293 cytotox SP -118.9
ON=C(CCc1ccccc1)c1ccccc1	esBAF inh 74.0 (no result: TRPM1 prom inh, MITF act) | esBAF Ring1 qPCR inactive | Fgf4 repress inactive | Bmi1 derepress inactive | A549 cytotox inactive | HepG2 tox SP inactive | HEK293 cytotox SP inactive
CC(=O)Nc1ccc(CNc2nc3cc(-c4ccc(F)cc4)sc3c(=O)n2C)cc1	esBAF inh 67.8 (no result: TRPM1 prom inh, MITF act) | esBAF Ring1 qPCR inactive | Fgf4 repress inactive | Bmi1 derepress inactive | A549 cytotox inactive | HepG2 tox SP inactive | HEK293 cytotox SP inactive
CC1CCc2sc(C(=O)NC3CCCCC3)cc2C1 (stereo not drawn)	esBAF inh 75.4, Wnt act 54.4 (no result: TRPM1 prom inh, MITF act) | esBAF Ring1 qPCR inactive | Fgf4 repress inactive | Bmi1 derepress inactive | A549 cytotox inactive | HepG2 tox SP inactive | HEK293 cytotox SP inactive
C[C@@H]1CN([C@@H](C)CO)C(=O)c2cc(NC(=O)c3ccncc3)ccc2O[C@@H](C)CCCCO[C@@H]1CN(C)S(=O)(=O)c1cn(C)cn1	none (no result: TRPM1 prom inh, MITF act, Wnt act)
Cn1c2nc3ccccc3c-2nc2ccccc21	esBAF inh 54.1, Wnt act 38.6 (no result: TRPM1 prom inh, MITF act) | esBAF Ring1 qPCR inactive | Fgf4 repress inactive | Bmi1 derepress 6.44 | A549 cytotox inactive | HepG2 tox SP inactive | HEK293 cytotox SP inactive
O=C1/C(=C/c2ccncc2)SC(=S)N1N1CCOCC1	none (no result: esBAF inh, MITF act)
COc1ccc(C2CC2/C(=N/OC(=O)c2cccs2)c2ccccc2)cc1 (stereo not drawn)	esBAF inh 68.0 (no result: EWS-Fli block, MITF act, PAX8 reporter) | esBAF Ring1 qPCR inactive | Fgf4 repress inactive | Bmi1 derepress inactive | A549 cytotox inactive | HepG2 tox SP inactive | HEK293 cytotox SP inactive
COc1cc(Cl)ccc1OCc1cc(C(=O)N2CCN(C)C(=O)[C@@H]2C)no1	esBAF inh 95.8, Wnt act 43.5 (no result: TRPM1 prom inh, MITF act) | esBAF Ring1 qPCR inactive | Fgf4 repress 0.498 | Bmi1 derepress inactive | A549 cytotox inactive | HepG2 tox SP inactive | HEK293 cytotox SP inactive
O=C(Nc1sc2c(c1C(=O)O)CCCCC2)c1cccs1	none (no result: esBAF inh)
CC[C@H](C)[C@@H](CNC)NC[C@@H](Cc1ccc(O)cc1)NCC(C)(C)C	none
Nc1ccc2c(c1)Cc1cc(N)c(Cl)cc1-2	esBAF inh 88.3 | esBAF Ring1 qPCR inactive | Fgf4 repress inactive | Bmi1 derepress inactive | A549 cytotox inactive | HepG2 tox SP inactive | HEK293 cytotox SP inactive
O=C(/C=C/c1ccc(Cl)cc1Cl)Nc1ccncc1	none (no result: EWS-Fli block, esBAF inh)
CCC(=O)N(C)C[C@@H]1Oc2cc(-c3cccc(OC)c3)ccc2S(=O)(=O)N([C@@H](C)CO)C[C@@H]1C	none (no result: TRPM1 prom inh, MITF act, Wnt act, PAX8 reporter)
CC(=O)Nc1ccc(CNc2nc3cc(-c4ccsc4)sc3c(=O)n2C)cc1	esBAF inh 78.4 (no result: TRPM1 prom inh, MITF act, Wnt act) | esBAF Ring1 qPCR inactive | Fgf4 repress inactive | Bmi1 derepress inactive | A549 cytotox inactive | HepG2 tox SP inactive | HEK293 cytotox SP inactive
S=c1[nH]nc(SCc2ccccc2)c2[nH]cnc12	esBAF inh 55.4 | esBAF Ring1 qPCR inactive | Fgf4 repress inactive | Bmi1 derepress inactive | A549 cytotox inactive | HepG2 tox SP inactive | HEK293 cytotox SP inactive
